The results in this text go back to PubChem BioAssay (EPA / NIEHS).

Active and inactive are the calls of the source. Rule for the calls: active = hit-call score of the fitted dose curve at least 0.9, where 1 is the maximum; inactive = score below 0.9.

This assay in a line: CCTE_Harrill_HTTr_Apoptosis_MCF7: CCTE's 6-hour Apoptosis Assessment for the High-Throughput Transcriptomics (HTTr) Platform, in MCF-7 cells cultured in DMEM + 10% fetal bovine serum, Harrill Lab (AID 2284011). The source says: This is a cell-based assay that evaluates apoptosis using high content imaging to evaluate activation of caspase-3/7 using the CellEvent Caspase 3/7 Green detection reagent in 384-well format.One of seven assay components measured from the CCTE_Harrill_HTTr_Apoptosis assay. This was part of a full screening experiment. This is a cell-based assay that evaluates apoptosis in MCF-7 cells cultured in DMEM + 10% fetal bovine serum. High content imaging is used to evaluate activation of caspase-3/7 using the CellEvent Caspase 3/7 Green detection reagent. Measurements are taken at 6 hours after chemical dosing in 384-well format.The assay component endpoint CCTE_Harrill_HTTr_Apoptosis_MCF7 was analyzed with bidirectional fitting relation to DMSO as the negative control and baseline of activity. Using a type of viability reporter, gain-of-signal activity can be used to evaluate activation of caspase-3/7 using the CellEvent Caspase 3/7 Green detection reagent to understand changes in apoptosis. To generalize the intended target to other relatable targets, this assay endpoint is annotated to cell cycle, where the subfamily is apoptosis.
Chemicals were tested in MCF7 cells in an eight point dilution series with a six hour exposure duration.
In the case of `Oc1ccc(Cc2ccc(O)cc2)cc1`, the outcome was inactive.
Next, `Oc1c(Cl)cc(Cl)cc1Cl`: “inactive”; `CCN(N=O)C(N)=O`: “inactive”.
Turning to `CCOP(=S)(OCC)Oc1ccc(Cl)cc1Cl`, the result was inactive.
The entry for `CC(C)=CC1C(C(=O)OCc2cccc(Oc3ccccc3)c2)C1(C)C` (stereo not given) is “inactive”; for `CC(C)O.CC(C)O.OCCN(CCO)CCO.OCCN(CCO)CCO.[Ti]` it is “inactive”; for `C[CH2][Hg][S]c1ccccc1C(=O)O` it is “inactive”.
Turning to `CC(C)(C)c1ccccc1O`, the outcome was inactive.
The entry for `C#C[C@]1(O)CC[C@H]2[C@@H]3CCC4=CC(=O)CC[C@]4(C)[C@H]3CC[C@@]21C` is “inactive”; for `CCOc1cc(C=O)ccc1O` it is “inactive”.
The entry for `C=CCc1ccccc1O` is “inactive”.
Take `Cc1cc(Cl)ccc1OCCCC(=O)O`: the result was inactive.
The entry for `Brc1c(Br)c(Br)c(Oc2c(Br)c(Br)c(Br)c(Br)c2Br)c(Br)c1Br` is “inactive”.
The entry for `COc1ccccc1N` is “inactive”; for `OC[C@@H](O)[C@H]1O[C@@H]2O[C@H](C(Cl)(Cl)Cl)O[C@@H]2[C@H]1O` it is “inactive”; for `CC(O)(CS(=O)(=O)c1ccc(F)cc1)C(=O)Nc1ccc(C#N)c(C(F)(F)F)c1` (stereo not given) it is “inactive”.
Next, `C[As+](C)(C)CC(=O)[O-]`: “inactive”.
On to `COc1nn(C(=O)NS(=O)(=O)c2ccccc2OC(F)(F)F)c(=O)n1C`, for which the result was inactive.
The entry for `O=[N+]([O-])c1cccc2ccccc12` is “inactive”; for `CC(C)(C)c1ccc(CCOc2ncnc3ccccc23)cc1` it is “inactive”; for `N#CCC#N` it is “inactive”.
The entry for `Nc1ccc(N)cc1` is “inactive”.
The entry for `CNC(=O)O/N=C/C(C)(C)S(C)(=O)=O` is “inactive”; for `O=C1C[C@@H]2OCC=C3CN4CC[C@]56c7ccccc7N1[C@H]5[C@H]2[C@H]3C[C@H]46` it is “inactive”.
In the case of `Cc1cc(Cl)ccc1N`, the result was inactive.
The entry for `CN(N=O)C(N)=O` is “inactive”.
The entry for `O=C(NC(=O)c1c(F)cccc1F)Nc1ccc(Cl)cc1` is “inactive”; for `CCOP(=S)(OCC)OP(=S)(OCC)OCC` it is “inactive”; for `C1CN2CCN1CC2` it is “inactive”.
Next, `C[C@@H]1O[C@@H](O[C@H]2C[C@@H](O)[C@]3(CO)[C@H]4[C@H](O)C[C@]5(C)[C@@H](C6=CC(=O)OC6)CC[C@]5(O)[C@@H]4CC[C@]3(O)C2)[C@H](O)[C@H](O)[C@H]1O`: “inactive”.
Take `O=C(O)C1(c2ccc3c(c2)OC[C@H](Cc2ccc(-c4ccccc4)cc2)[C@H]3O)CCCC1`: the result was inactive.
The entry for `Clc1cccc(Cl)c1Cl` is “inactive”.
For the compound `CC(C)[C@@H](Nc1ccc(C(F)(F)F)cc1Cl)C(=O)OC(C#N)c1cccc(Oc2ccccc2)c1` (stereo not given in full), the outcome was inactive.
Next, `O=CCCl`: “inactive”; `CCOC(=O)c1ccccc1S(=O)(=O)NC(=O)Nc1nc(Cl)cc(OC)n1`: “inactive”; `CN(C)C(=S)S`: “inactive”.
Next, `OC(Cc1ccccc1Cl)(Cn1[nH]cnc1=S)C1(Cl)CC1` (stereo not given): “inactive”.
The entry for `C[C@H]1C(=O)O[C@@H]2CCN3CC=C(COC(=O)[C@](C)(O)[C@]1(C)O)[C@H]23` is “inactive”.
As for `CCCCOC(=O)COC(=O)c1ccccc1C(=O)OCCCC`, the outcome was inactive.
Next, `CCCCCCCCCCCCc1cccc(S(=O)(=O)O)c1`: “inactive”.
